High-throughput results as filed in PubChem BioAssay.
SW480 rerep: DNA re-replication induction in SW480 cells | SW480 DNA re-replication, Hoechst DNA content imaging, 48 h | 340,000 compounds, 1.8% hits | Potency, µM (top dose mostly 46.1 µM), most hits filed as activators; further: nearly all actives have a fitted effect of over 55% in size
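Hoechst fluorescence of nuclei (405 nm excitation, 500-530 nm emission) measured by plate-scanning imager after 48 hr compound exposure at 37 C; re-replication scored as increased number of nuclei with elevated intensity.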
KB-3-1 tox: kills parental KB-3-1 adenocarcinoma cells | KB-3-1 viability, CellTiter-Glo ATP luminescence, 72 h | Potency, µM (titrated, usually from 46.1 µM), most hits filed as cytotoxic | 400,000 compounds, 1.4% hits; further: nearly all actives have a fitted effect of over 60% in size
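Viability of parental KB-3-1 cells, measured by CellTiter-Glo luminescence, followed a 72 h incubation at 37 °C with pinned compounds in phenol-red-free DMEM containing 10% FBS.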
ELG1 repair inh: inhibitors of ELG1-dependent DNA repair in HEK293T cells; Potency, µM (series often up to 46.1 µM), hits mostly inhibitors; 330,000 compounds, 2.3% hits; HEK293T ELG1-luciferase reporter, luminescence, 16 h; DNA damage induced by 5-fluorouridine; AID 504467; further: nearly all actives have a fitted effect of over 55% in size
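5-Fluorouridine DNA damage + compound/DMSO, 2,000 cells/well, 16 h, 37 °C/5% CO2. ONE-Glo, 30 min RT, luminescence. Readout = decrease in reporter signal.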
MCF10A rereplic: DNA re-replication induction in MCF 10a cells; Potency, µM (highest dose often 46.1 µM), most hits filed as activators; 350,000 compounds, 2.9% hits; MCF 10A DNA re-replication, Hoechst nuclear intensity, 48 h; further: nearly all actives have a fitted effect of over 50% in size
KB-V1 cytotox: KB-V1 MDR subline cytotoxicity. 400,000 compounds, 3.4% hits. Potency, µM (titrated, usually from 46.1 µM), most hits filed as cytotoxic. KB-V1 MDR cells viability, CellTiter-Glo, 72 h; further: nearly all actives have a fitted effect of over 60% in size
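Readout: CellTiter-Glo luminescence, 10 min after addition. Cells: KB-V1 MDR subline, 72 h at 37 degrees C with compound. Analysis: corrected, normalized data fitted to concentration-effect curves.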
A number is an active result; 0 = inactive; ? = inconclusive; - = not tested or not shown; ! = not confirmed by another sample; [ ] = dose if it differs, or a comment. In the library only some 8.1% were active in any assay of this set; here they are far more common. The call rests on the fitted dose curve; in most records, active means well fitted curve in the direction sought with a large enough effect; inconclusive means small, poorly fitted or top-dose-only effect, or another doubt; inactive means no such curve, though single readings can be large; an effect the other way counts as inactive or inconclusive.

SMILES	SW480 rerep	KB-3-1 tox	ELG1 repair inh	MCF10A rereplic	KB-V1 cytotox
COc1ccc(-n2c(C)nc3c(cnn3-c3ccc(C)cc3)c2=O)cc1	0	0	?	?	0
COc1ccc(-c2nc(CS(=O)(=O)CC(=O)NCc3cccc(OC)c3OC)c(C)o2)cc1	0	0	?	0	0
Cc1ccc(C)c(N2CCN(C(=S)Nc3ccc4nc(N5CCN(C)CC5)cc(C)c4c3)CC2)c1	0	?	?	?	0
CC(C)C(=O)NC(c1ccco1)c1ccc2cccnc2c1O (stereo unspecified)	3.7µM	4.1µM	2.9µM	?	4.6µM
O=C(c1ccccc1-c1nc(-c2ccccc2)no1)N1CCOCC1	0	0	0	0	12µM
CCOC(=O)c1c(-c2ccc(C)o2)csc1NC(=S)NC(=O)c1ccccc1Br	?	?	?	?	16µM
Cc1ccc(C(C)C)cc1OCC(=O)NCCCn1ccnc1	0	0	0	1.46µM	0
CCOC(=O)c1c(C)[nH]c(C(=O)CN2C(=O)NC(C)(c3ccc4ccccc4c3)C2=O)c1C (stereo unspecified)	0	0	16.4µM	0	10.3µM
CCOC(=O)c1sc(Nc2ccc(Br)cc2)nc1C	0	0	?	?	0
CN(C)C1=NCC(CSC(=N)N)S1 (stereo unspecified)	8.2µM	0	0	?	0
COc1ccccc1N1CCN(C(=S)Nc2cccc(C)c2)CC1	?	?	0	16µM	?
COc1ccc(CN2CCN(C(=O)c3ccc(S(=O)(=O)NCc4ccco4)cc3)CC2)cc1F	0	?	0	0	0
C/C(=N\Nc1ccccn1)c1ccc(S(=O)(=O)NCc2ccco2)cc1	0	0	0	0	?
COC(=O)N1CCc2c(sc(NC(=O)C3=COCCO3)c2C#N)C1	1.46µM	2.31µM	?	2.06µM	?
C[C@H](CO)N1C[C@H](C)[C@@H](CN(C)C(=O)Nc2ccccc2)Oc2ccc(NC(=O)CCC(F)(F)F)cc2C1=O	0[9.22 µM]	0	0	0	0
COc1cc(OC)c(OC)cc1/C=C1\CCC/C(=C\c2cc(OC)c(OC)cc2OC)C1=O	?	?	15µM	16µM	?
COc1ccc2[nH]c3c(c2c1)CCN1C(=O)C(CC(=O)NCCN2CCOCC2)C[C@H](C(=O)N2CCCCC2)[C@@]31C (stereo partly specified)	0	0	0	0	?
CCCC(=O)N1CCOCC1c1cc(C(=O)Nc2ccccc2)no1 (stereo unspecified)	-	0	-	-	0
Cc1ccc2nc(-c3ccc(NS(=O)(=O)c4ccc(F)c(F)c4)cc3)sc2c1	?	0	?	10.3µM	0
CCOC(=O)C1CCN(C(=O)c2cc3c(-c4ccc(OC)c(OC)c4)nn(C)c3s2)CC1	0	0	?	0	0
COc1cc(-c2c(C#N)c(N)nc(SCc3ccncc3)c2C#N)cc(OC)c1OC	0	0	11.2µM	0	0
COc1ccc(-n2c(COc3cccc4ccccc34)nnc2SC(C)C(=O)O)cc1 (stereo unspecified)	?	0	0	?	0
COc1ccc(CN2CCN(C(=O)c3ccc(S(=O)(=O)N4CCCCCC4)cc3)CC2)cc1	0	8.2µM	10µM	?	2.3µM
O=C1Nc2ccccc2C1C(C[N+](=O)[O-])c1ccccn1 (stereo unspecified)	0	0	0	0	0
Cc1cc(C)nc(CCNC(=O)c2cc(COc3c(F)cccc3F)on2)n1	0	0	0	0	0
SMILES	SW480 rerep	KB-3-1 tox	ELG1 repair inh	MCF10A rereplic	KB-V1 cytotox
CN(C)C(CNC(=O)c1cc(S(=O)(=O)N(C)c2ccc(F)cc2)ccc1Cl)c1cccs1 (stereo unspecified)	0	?	-	0	4.11µM
O=c1c2ccccc2c(C=NC2CCN(Cc3ccccc3)CC2)c(O)n1Cc1ccc2c(c1)OCO2	-	-	6.5µM	-	-
CC(=NNC(=S)N1CCCCCC1)c1cccc2cccnc12	?	?	-	6.51µM	3.66µM
CC(C)CC[n+]1ccccc1/C=C/c1ccc(N(C)C)cc1	4.6µM	1.5µM	?	0	0
O=C(COc1ccccc1Cc1ccccc1)Nc1cccc(S(=O)(=O)N2CCOCC2)c1	0	?	?	0	5.2µM
CCc1cc2c(=O)c(-c3cscn3)coc2c(CN(C)C)c1O	?	0	0	10µM	0
COc1ccc(-c2cc(C(=O)Nc3cc(S(=O)(=O)N4CCOCC4)ccc3N3CCOCC3)c3ccccc3n2)cc1	0	0	4.1µM	2.3µM	0
O=C(CSC1CS(=O)(=O)c2cc([N+](=O)[O-])ccc21)NNC(=O)c1ccccc1 (stereo unspecified)	9.2µM	0	0	?	0
CSc1nc(-c2ccc(F)cc2)cc(=O)[nH]1	9.2µM	0	0	0	0
CCCn1cc(S(=O)(=O)c2ccc(CC)cc2)c(=O)c2ccccc21	-	0	-	-	0
COc1ccc(NC(=O)Cc2ccc(Cl)cc2)cc1NC(=O)c1ccco1	0	0	?	0	7.3µM
O=C(Nc1ccccc1-c1nc2ccccc2s1)c1cccnc1	0	0	0	0	0
O=C(Cn1cnc2c(cnn2-c2ccc(Cl)cc2)c1=O)N1CCN(c2ccccc2)CC1	0	0	0	0	5.2µM
O=C(N/N=C1\CCCc2c1[nH]c1ccc([N+](=O)[O-])cc21)c1ccncc1	-	-	0	-	-
CCCC1=Nc2cc(C(=O)N3CCC(C)CC3)ccc2Sc2ccc(C)cc21	-	0	-	-	0
CCC(CC)c1nnc(NC(=O)c2cccc(S(=O)(=O)N3CCc4ccccc43)c2)s1	?	0	0	4.61µM	14.6µM
CC(C)(C)NC(=O)C(c1ccccc1)n1c(=O)c(-c2cc3ccccc3[nH]2)nc2ccccc21 (stereo unspecified)	-	?	-	-	23µM
O=C(NCc1ccccc1Cl)C1CCN(S(=O)(=O)Cc2ccccc2)CC1	-	0	-	-	0
COc1ccc2c(c1)[nH]c1c(N3CCSCC3)ncnc12	0	0	9.2µM	?	?
CN(C)c1ccc(C(=O)N2CCCC(N3CCN(Cc4ccc5c(c4)OCO5)CC3)C2)cc1 (stereo unspecified)	0	0	0	0	0
CCOC(=O)C1CCN(C(=O)/C=C/c2ccccc2)CC1	0	0	?	0	0
C=CCC1CCCCC1=C(C#N)c1ccccc1 (stereo unspecified)	-	0	-	-	0
O=C(c1noc2c1CCCC2)N1CCN(C(c2ccccc2)c2ccccc2)CC1	-	-	0	-	-
CCOC(=O)C1(CC2CCCCO2)CCN(Cc2c(C)cc(C)cc2-n2cccn2)CC1 (stereo unspecified)	0	0	0	0	0
N#Cc1c(C(F)(F)F)cc(-c2cccs2)nc1SCC(=O)O	0	0	0	0	0
SMILES	SW480 rerep	KB-3-1 tox	ELG1 repair inh	MCF10A rereplic	KB-V1 cytotox
CCOC(=O)Cn1cc(C#N)c2ccccc21	0	0	0	0	0
NC(=O)c1ccc(NC(=O)COC(=O)c2c3c(nc4ccccc24)/C(=C\c2cccs2)CCC3)cc1	20.6µM	0	7.31µM	23.1µM	0
O=c1cc(-c2ccccc2)nc2cc(-c3ccc(Br)cc3)[nH]n12	0	0	?	3.3µM	0
CCCCc1nnc(SCC(=O)Nc2nccs2)n1CC	0	0	0	0	0
Cc1cccc(N2CCN(C(=O)COc3cccc4c3OC(C)(C)C4)CC2)c1C	0	0	25.9µM	0	0
CS(=O)(=O)c1ccc(C(=O)N2CC(=O)Nc3ccccc32)cc1	0	0	0	0	0
O=C(CCS(=O)(=O)c1ccc(F)cc1)Nc1ccc(N2CCN(Cc3ccccc3)CC2)cc1	0	0	0	0	18µM
COc1ccccc1C1c2c(-c3ccc(Cl)cc3)n[nH]c2C(=O)N1c1ccc(C)cc1 (stereo unspecified)	-	0	-	-	26µM
